We go through 14 compounds from PubChem BioAssay (Tox21).

A short description of experiment [1]: qHTS assay to test for compound auto fluorescence at 535 nm (green) in HEK293 cells (AID 720680).
Experiment [2] in a line: qHTS assay to test for compound auto fluorescence at 460 nm (blue) in HEK293 cell free culture (AID 720681). Summed up: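 Test compounds were pinned into cell-free culture medium (DMEM with 10% FBS) and fluorescence was read directly at Ex/Em 405/460 nm. Signals were expressed as fluorescence equivalents of triamterene, with DMSO vehicle as control.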
Experiment [3] can be described thus: qHTS assay to test for compound auto fluorescence at 535 nm (green) in HEK293 cell free culture (AID 720682). Put shortly:
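Intrinsic compound fluorescence is measured in culture medium containing 10% FBS, with excitation at 485 nm and detection at 535 nm, referenced to fluorescein.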

The nature of experiment [4]: qHTS assay to test for compound auto fluorescence at 590 nm (red) in HEK293 cell free culture (AID 720683). Put shortly:
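Tox21 10K library compounds were pinned into cell-free DMEM with 10% FBS and fluorescence was read at excitation 540 nm. Activity is expressed as Rose Bengal sodium equivalency.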

A short description of experiment [5]: qHTS assay to test for compound auto fluorescence at 590 nm (red) in HepG2 cell free culture (AID 720684). Summed up: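 Measured in medium alone (MEM containing 10% FBS) following pintool addition of compound; emission at 590 nm with 540 nm excitation, referenced to Rose Bengal sodium.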
The nature of experiment [6]: qHTS assay to test for compound auto fluorescence at 460 nm (blue) in HepG2 cell free culture (AID 720685). Put shortly:
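Compound (23 nL) or DMSO pinned into cell-free MEM with 10% FBS; blue fluorescence read at 405/460 nm excitation/emission, expressed as auto-fluorescence equivalency to triamterene.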

Experiment [7] can be described thus: qHTS assay to test for compound auto fluorescence at 535 nm (green) in HepG2 cell free culture (AID 720686).
Experiment [8] is described as follows: qHTS assay to test for compound auto fluorescence at 460 nm (blue) in HepG2 cells (AID 720687). Summed up:
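Cells (2,000/well in MEM with 10% FBS) attached overnight at 37 C, then were exposed to compound or DMSO for 1 hr at 37 C, 5% CO2. Fluorescence read at Ex/Em 405/460 nm, expressed as triamterene-equivalent signal.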

Experiment [9] has as its target Glucocorticoid receptor (Homo sapiens) (UniProt P04150). Description: qHTS assay to identify small molecule agonists of the glucocorticoid receptor (GR) signaling pathway (AID 720691; active means well fitted activation curve with a large enough effect in the signal ratio in the repeat runs, not every such curve was filed as active; the % refers to the signal ratio). Put shortly:
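Fluorescence intensity from LiveBLAzer B/G FRET substrate (2 h, room temperature) reports beta-lactamase expression driven by the glucocorticoid response element in GR-bla HeLa cells after 18 h compound exposure at 37 C.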

For experiment [10] the target is unchanged. Description: qHTS assay to identify small molecule antagonists of the glucocorticoid receptor (GR) signaling pathway (AID 720692; active means well fitted inhibition curve with a large enough effect in the signal ratio in the repeat runs, not every such curve was filed as active; the % refers to the signal ratio). Put shortly: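 HeLa GR-bla cells; cmpd + dex 5 nM final, 18 h 37 C; LiveBLAzer B/G FRET substrate 2 h RT; fluorescence intensity read. Antagonist mode, qHTS.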
Experiment [11] in a line: qHTS assay to identify small molecule antagonists of the glucocorticoid receptor (GR) signaling pathway - cell viability counter screen (AID 720693). Further: nearly all actives have a fitted effect of over 55% in size.
Experiment [12] can be described thus: qHTS assay for identifying genotoxic compounds that show differential cytotoxicity against isogenic chicken DT40 cell lines with known DNA damage response pathways - Rev3 mutant cell line (AID 743014). Further: nearly all actives have a fitted effect of over 55% in size. Further: potency means the concentration at half of the fitted maximal effect.
A short description of experiment [13]: qHTS assay to identify small molecule antagonists of the androgen receptor (AR) signaling pathway - cell viability counter screen (AID 743033; further: nearly all actives have a fitted effect of over 45% in size).
Experiment [14] in a line: qHTS assay to identify small molecule antagonists of the androgen receptor (AR) signaling pathway using the MDA cell line - cell viability counter screen (AID 743041; further: nearly all actives have a fitted effect of over 45% in size). Summed up: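 Viability counter screen run alongside the AR antagonist reporter: cells seeded 5 h before compound, R1881 added, 16 h incubation at 37C without CO2, fluorescent CellTiter-Fluor signal quantified.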

Experiment [15] in a line: qHTS assay for identifying genotoxic compounds that show differential cytotoxicity against isogenic chicken DT40 cell lines with known DNA damage response pathways - wild type cell line (AID 743012). Further: nearly all actives have a fitted effect of over 60% in size. Further: potency means the concentration at half of the fitted maximal effect. Put shortly:
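Wild type DT40, 300 cells/well, ~0.5 h settle at 37 C/5% CO2; compounds in DMSO added by pintool; 40 h at 37 C/5% CO2; CellTiter-Glo, 30 min RT; luminescence.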

Experiment [16] can be described thus: qHTS assay for identifying genotoxic compounds that show differential cytotoxicity against isogenic chicken DT40 cell lines with known DNA damage response pathways - Rad54/Ku70 mutant cell line (AID 743015). Further: nearly all actives have a fitted effect of over 60% in size. Further: potency means the concentration at half of the fitted maximal effect.
Experiment [17] addresses Androgen receptor (Homo sapiens) (UniProt P10275). Description: qHTS assay to identify small molecule antagonists of the androgen receptor (AR) signaling pathway (AID 743035; active means well fitted inhibition curve with a large enough effect in the signal ratio in the repeat runs, not every such curve was filed as active; the % refers to the signal ratio). Put shortly:
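Fluorescence from a beta-lactamase FRET substrate (LiveBLAzer B/G, 2 h, room temperature) measured inhibition of R1881-stimulated signaling in GeneBLAzer AR-UAS-bla HEK293 cells exposed to compound for 16 h at 37C.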

Values without a mark were called inactive. Records with an inconclusive call do not appear. Calls of active or inactive are those of the source. Unless noted, the call rests on the fitted dose curve; in most records, active means well fitted curve in the direction sought with a large enough effect in the repeat runs; inconclusive means weak or mixed curves; inactive means no such curve, though single readings can be large; an effect the other way counts as inactive or inconclusive.
On the % scale 0 is the no-effect control and ±100 the full control effect.

Glucocorticoid receptor (Homo sapiens), sequence (P04150 whole entry, looked up): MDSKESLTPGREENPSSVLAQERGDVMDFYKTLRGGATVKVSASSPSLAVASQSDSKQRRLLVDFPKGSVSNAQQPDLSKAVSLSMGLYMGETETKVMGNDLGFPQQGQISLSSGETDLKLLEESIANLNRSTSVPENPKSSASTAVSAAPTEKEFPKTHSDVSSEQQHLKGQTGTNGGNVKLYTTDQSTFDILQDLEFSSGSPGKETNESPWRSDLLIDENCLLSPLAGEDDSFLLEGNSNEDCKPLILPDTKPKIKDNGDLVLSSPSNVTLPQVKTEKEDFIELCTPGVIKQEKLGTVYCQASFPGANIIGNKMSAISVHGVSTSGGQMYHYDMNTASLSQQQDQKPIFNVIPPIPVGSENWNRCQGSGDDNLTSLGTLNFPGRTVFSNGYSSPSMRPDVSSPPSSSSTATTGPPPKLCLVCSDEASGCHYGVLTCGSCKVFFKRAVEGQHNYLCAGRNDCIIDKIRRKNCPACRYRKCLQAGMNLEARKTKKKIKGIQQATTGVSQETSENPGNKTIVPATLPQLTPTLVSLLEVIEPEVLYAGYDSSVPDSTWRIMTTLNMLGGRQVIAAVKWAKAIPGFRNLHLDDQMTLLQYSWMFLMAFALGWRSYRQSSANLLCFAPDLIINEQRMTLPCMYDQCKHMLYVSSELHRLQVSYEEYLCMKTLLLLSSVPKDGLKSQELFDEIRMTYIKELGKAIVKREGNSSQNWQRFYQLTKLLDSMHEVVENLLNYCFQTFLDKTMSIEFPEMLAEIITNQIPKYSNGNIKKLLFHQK
Androgen receptor (Homo sapiens), sequence (P10275 whole entry, looked up): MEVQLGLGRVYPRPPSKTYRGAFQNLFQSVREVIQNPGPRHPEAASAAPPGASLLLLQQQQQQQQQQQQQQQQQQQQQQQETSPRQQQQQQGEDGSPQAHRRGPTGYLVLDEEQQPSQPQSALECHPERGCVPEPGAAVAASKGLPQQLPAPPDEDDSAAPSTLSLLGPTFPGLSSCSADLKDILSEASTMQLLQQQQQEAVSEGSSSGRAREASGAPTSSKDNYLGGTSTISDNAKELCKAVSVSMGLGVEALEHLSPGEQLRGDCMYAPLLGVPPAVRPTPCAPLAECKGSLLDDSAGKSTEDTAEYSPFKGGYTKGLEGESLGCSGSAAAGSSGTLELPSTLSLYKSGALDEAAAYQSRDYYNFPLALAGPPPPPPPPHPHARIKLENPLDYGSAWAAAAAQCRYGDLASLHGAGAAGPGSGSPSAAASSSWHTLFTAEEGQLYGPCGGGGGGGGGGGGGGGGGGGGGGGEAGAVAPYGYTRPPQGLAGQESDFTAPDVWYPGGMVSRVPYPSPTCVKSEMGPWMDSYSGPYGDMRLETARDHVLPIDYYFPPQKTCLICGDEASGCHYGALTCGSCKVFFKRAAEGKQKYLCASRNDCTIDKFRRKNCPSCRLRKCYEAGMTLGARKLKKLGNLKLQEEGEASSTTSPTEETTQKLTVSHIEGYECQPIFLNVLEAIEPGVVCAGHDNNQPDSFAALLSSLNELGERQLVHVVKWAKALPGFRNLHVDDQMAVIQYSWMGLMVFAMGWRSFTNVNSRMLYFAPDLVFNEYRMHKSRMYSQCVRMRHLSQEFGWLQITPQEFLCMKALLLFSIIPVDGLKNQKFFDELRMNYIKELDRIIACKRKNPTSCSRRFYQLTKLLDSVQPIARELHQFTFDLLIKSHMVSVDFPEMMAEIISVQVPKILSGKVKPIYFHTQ

In the case of `CCCCOc1ccc(CC(=O)NO)cc1`, the fluorescence, % of fluorescein in [1] is 0.0125% [at 18.6 µM]. Moreover, the fluorescence, % of fluorescent control in [2] is -0.0158% [at 18.6 µM]; in experiment [4], -0.0389% [at 18.6 µM]; in [6], 0.0098% [at 18.6 µM]; in experiment [8], -0.124% [at 18.6 µM]. The activity change in experiment [3] was 0.0033% [at 18.6 µM]. In addition, in experiment [5], the fluorescence, % of Rose Bengal was -0.259% [at 18.6 µM]. Besides, in experiment [7], the fluorescence, % of fluorescein control is -0.0407% [at 18.6 µM]. The Potency result in experiment [9], in experiment [10], in experiment [11], in experiment [13] and in [14] was “inactive” in each case. Further, the Potency in [12] is 12.7 µM (active).
For the compound `CCCCCCCCC(CO)CCCCCC` (stereo not drawn), the compound was called inactive in experiment [1], in experiment [3], in experiment [4], in [5] and in experiment [7]. Also, the Potency entry in experiment [2], in [6], in experiment [8], in [9], in experiment [11] and in experiment [15] was “inactive” each time. The Potency result in [12], in experiment [16], in experiment [13] and in experiment [14] was “inactive” each time.
`CN1CCC(=C2c3ccccc3CCc3sccc32)CC1`: the result in experiment [1], in [3], in experiment [4], in experiment [5] and in experiment [7] was inactive. The Potency result in experiment [2], in experiment [6], in [8], in experiment [9], in [11] and in [13] was “inactive” each time. The Potency entry in experiment [14] was “inactive”. The Potency in experiment [15] is 6.68 µM (active); in experiment [12], 15 µM (active); in experiment [16], 11.9 µM (active).
Take `CCCCC(CC)COCCCN` (stereo not drawn): the compound was called inactive in experiment [1], in experiment [3], in [4], in experiment [5] and in [7]. Moreover, the Potency result in experiment [2], in [6], in experiment [8], in experiment [9], in [10] and in experiment [14] was “inactive” each time. Besides, the Potency in experiment [12] was 60.4 µM (active).
Consider `CN(C)C/C=C(/c1ccc(Br)cc1)c1cccnc1`, for which the compound was called inactive in experiment [1], in experiment [3], in [4], in experiment [5] and in experiment [7]. Besides, the Potency entry in [2], in experiment [6], in experiment [8], in [9], in experiment [10] and in [11] was “inactive” each time. The Potency entry in experiment [13] and in [14] was “inactive” in each case. For the same compound, the Potency in [15] is 29.8 µM (active).
As for `CCCCCCCCCCCCCCCC(=O)OC/C=C(C)/C=C/C=C(C)/C=C/C1=C(C)CCCC1(C)C`, the result in [1], in [3], in experiment [4], in [5] and in [7] was inactive. Besides, the Potency result in [2], in [6], in [8], in [9], in experiment [11] and in [15] was “inactive” in each case. Moreover, the Potency entry in [12], in experiment [16], in experiment [13] and in experiment [14] was “inactive” each time.
Regarding `CC(C)(C)c1ccc(OCC2CO2)cc1` (stereo not drawn), the outcome in experiment [1], in experiment [3], in experiment [4], in [5] and in experiment [7] was inactive. The Potency entry in experiment [2], in experiment [6], in experiment [8], in experiment [9], in experiment [11] and in experiment [15] was “inactive” in each case. Moreover, the Potency entry in [12], in experiment [16] and in [14] was “inactive” throughout.
With `CCCCOC(=O)/C=C\C(=O)OCCCC`, the compound was called inactive in experiment [1], in [3], in experiment [4], in experiment [5] and in [7]. In addition, the Potency result in [2], in [6], in experiment [8], in [9], in experiment [11] and in [15] was “inactive” in each case. The Potency result in experiment [12], in experiment [16], in [13] and in experiment [14] was “inactive” throughout.
With `CCCc1ccccc1`, the compound was called inactive in experiment [1], in experiment [3], in experiment [4], in experiment [5] and in [7]. In addition, the Potency result in [2], in [6], in experiment [8], in experiment [9], in experiment [10] and in experiment [11] was “inactive” each time. The Potency result in experiment [12], in experiment [16], in [13] and in experiment [14] was “inactive” throughout.
On to `O=c1[nH]cnc2ccccc12`, for which the call in experiment [1], in [3], in experiment [4], in experiment [5] and in [7] was inactive. In addition, the Potency result in [2], in [6], in [8], in experiment [9], in experiment [10] and in experiment [11] was “inactive” in each case. Besides, the Potency entry in [13] and in experiment [14] was “inactive” each time.
Regarding `O=[N+]([O-])c1cccc(Cl)c1Cl`, the compound was called inactive in experiment [1], in [3], in experiment [4], in [5] and in experiment [7]. In addition, the Potency entry in experiment [2], in experiment [6], in [8], in experiment [9], in [11] and in experiment [15] was “inactive” throughout. Moreover, the Potency result in experiment [12], in experiment [16], in experiment [13] and in experiment [14] was “inactive” in each case.
In the case of `CCOc1ccc(NC(=O)CC(C)=O)cc1`, the outcome in [1], in [3], in experiment [4], in experiment [5] and in experiment [7] was inactive. In addition, the Potency result in experiment [2], in experiment [6], in [8], in experiment [9], in [10] and in [11] was “inactive” throughout. Besides, the Potency result in [13] and in [14] was “inactive” each time.
As for `CN(C)CCCNCCCN`, the outcome in [1], in experiment [3], in experiment [4], in experiment [5] and in experiment [7] was inactive. In addition, the Potency result in experiment [2], in experiment [6], in experiment [8], in experiment [9], in experiment [10] and in experiment [11] was “inactive” in each case. In addition, the Potency entry in experiment [15] and in [14] was “inactive” throughout.
For `CCCCCC/C=C/C=O`, the result in experiment [1], in experiment [3], in [4], in experiment [5] and in experiment [7] was inactive. The Potency entry in [2], in experiment [6], in experiment [8], in experiment [9], in experiment [11] and in [15] was “inactive” in each case. For the same compound, the Potency entry in experiment [12], in experiment [16], in [13] and in experiment [17] was “inactive” throughout.
